Inconclusive results are not listed. The source made the active and inactive calls. Calls come from the whole dose curve.
What was measured:
[1] = Primary qHTS for Huh7 cytotoxicity: counterscreen for inhibitors of MERS-S pseudotyped particle cell entry (AID 1479147); settings: cell viability read-out; series mostly up to 57.1 µM
[2] = Primary qHTS for inhibitors of MERS-S pseudo-typed particle cell entry (AID 1479149); settings: MERS-S pseudotyped particle entry, luciferase; series mostly up to 57.1 µM; note: nearly all actives have a fitted effect of over 60% in size
[3] = Primary qHTS for Vero E6 cytotoxicity: counterscreen for inhibitors of SARS-S pseudo-typed particle cell entry (AID 1479150); settings: cell viability; series mostly up to 57.1 µM
[4] = Cytotoxicity counterscreen for inhibitors of SARS-CoV-2 cell entry (AID 1645845); settings: cell viability (SARS-CoV-2 entry assay cells); series mostly up to 57.1 µM; note: nearly all actives have a fitted effect of over 50% in size; note: potency is the fitted concentration of half-maximal effect
In short: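 ATP-content luminescence (ATPLite 1step, 15 min RT) read after 48 h compound exposure of Expi293F cells stably expressing human ACE2; normalized to cells-only wells and media-only wells.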

[5] = Primary qHTS to identify inhibitors of SARS-CoV-2 cell entry (AID 1645846); settings: SARS-CoV-2 pseudovirus cell entry assay, luminescence; activity change, negative = inhibition: at 57.1 µM (top of the series) unless noted; series mostly up to 57.1 µM; note: nearly all actives have a fitted effect of over 45% in size
In short: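 HEK293 cells stably expressing human ACE2, pre-treated 1 h with compound, then infected with MLV particles pseudotyped with Wuhan-Hu-1 spike (C-terminal 19-aa truncation). Luciferase luminescence after 48 h at 37 °C, normalised to spike PP and bald PP.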

C[C@]12CC[C@@H]3c4ccc(O)cc4C[C@@H](CCCCCCCCCS(=O)CCCC(F)(F)C(F)(F)F)[C@H]3[C@@H]1CC[C@@H]2O (stereo not given in full)
inactive: Potency [1] | Potency [2] | Potency [3] | Potency [4]

NS(=O)(=O)Cc1noc2ccccc12
inactive: Potency [1] | Potency [2] | Potency [3] | Potency [4] | Potency [5]

CN1CCN(C2=Nc3cc(Cl)ccc3Nc3ccccc32)CC1
inactive: Potency [1] | Potency [2] | Potency [3] | Potency [4]

CC(C)NC[C@@H](O)COc1ccc(CC(N)=O)cc1
inactive: Potency [1] | Potency [2] | Potency [3] | Potency [4]
-29.4%: activity change, negative = inhibition [5]

CS(=O)(=O)CCNCc1ccc(-c2ccc3ncnc(Nc4ccc(OCc5cccc(F)c5)c(Cl)c4)c3c2)o1
inactive: Potency [1] | Potency [2] | Potency [3] | Potency [4]

Cn1cc[nH]c1=S
inactive: Potency [1] | Potency [2] | Potency [3] | Potency [4] | Potency [5]

CCOc1ccc2ccccc2c1C(=O)N[C@@H]1C(=O)N2[C@@H]1SC(C)(C)[C@@H]2C(=O)O
inactive: Potency [1] | Potency [2] | Potency [3] | Potency [4] | Potency [5]

CC(=O)CCCCn1c(=O)c2c(ncn2C)n(C)c1=O
inactive: Potency [1] | Potency [2] | Potency [3] | Potency [4] | Potency [5]

CCOC(=O)C1=C(C)NC(C)=C(C(=O)OC)C1c1cccc(Cl)c1Cl (stereo not given)
inactive: Potency [1] | Potency [2] | Potency [3] | Potency [4]

CC(=O)O[C@@]12CO[C@@H]1C[C@H](O)[C@@]1(C)C(=O)[C@H](O)C3=C(C)[C@@H](OC(=O)[C@H](O)[C@@H](NC(=O)OC(C)(C)C)c4ccccc4)C[C@@](O)([C@@H](OC(=O)c4ccccc4)[C@H]21)C3(C)C
inactive: Potency [1] | Potency [2] | Potency [3]
active: Potency [4] 8.91 µM

Reference: PubChem BioAssay (NCATS)
